The supplement of paper PMC3545927
This is one part of the list. How many sequences the whole screen found active is unknown.

Molecular target: furin, P09958
Assay: furin cleavage Z-score vs untreated control; higher = more cleavage, active = 3.5 or more, inactive = 1 or less, 8 variable residues between constant flanks
Procedure: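 Multiplexed peptide-cDNA fusion cleavage assay. 8-mer variable peptides flanked by constant Cys-Ala (N-term) and Ala-Gly-Asn-Ala-Ser-Ala-Ser-Ala (C-term) and conjugated to a cDNA oligonucleotide were bead-immobilised via the N-terminus. They were treated with purified furin at a 1:10 enzyme:substrate ratio in 50 mM HEPES pH 7.5, 1 mM CaCl2, 100 mM NaCl for 7.5, 15 or 30 min. Released cDNA was counted by next-generation sequencing, and log counts versus no-furin controls were lowess-adjusted and converted to robust Z-scores.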

furin, P09958, sequence (P09958 whole entry): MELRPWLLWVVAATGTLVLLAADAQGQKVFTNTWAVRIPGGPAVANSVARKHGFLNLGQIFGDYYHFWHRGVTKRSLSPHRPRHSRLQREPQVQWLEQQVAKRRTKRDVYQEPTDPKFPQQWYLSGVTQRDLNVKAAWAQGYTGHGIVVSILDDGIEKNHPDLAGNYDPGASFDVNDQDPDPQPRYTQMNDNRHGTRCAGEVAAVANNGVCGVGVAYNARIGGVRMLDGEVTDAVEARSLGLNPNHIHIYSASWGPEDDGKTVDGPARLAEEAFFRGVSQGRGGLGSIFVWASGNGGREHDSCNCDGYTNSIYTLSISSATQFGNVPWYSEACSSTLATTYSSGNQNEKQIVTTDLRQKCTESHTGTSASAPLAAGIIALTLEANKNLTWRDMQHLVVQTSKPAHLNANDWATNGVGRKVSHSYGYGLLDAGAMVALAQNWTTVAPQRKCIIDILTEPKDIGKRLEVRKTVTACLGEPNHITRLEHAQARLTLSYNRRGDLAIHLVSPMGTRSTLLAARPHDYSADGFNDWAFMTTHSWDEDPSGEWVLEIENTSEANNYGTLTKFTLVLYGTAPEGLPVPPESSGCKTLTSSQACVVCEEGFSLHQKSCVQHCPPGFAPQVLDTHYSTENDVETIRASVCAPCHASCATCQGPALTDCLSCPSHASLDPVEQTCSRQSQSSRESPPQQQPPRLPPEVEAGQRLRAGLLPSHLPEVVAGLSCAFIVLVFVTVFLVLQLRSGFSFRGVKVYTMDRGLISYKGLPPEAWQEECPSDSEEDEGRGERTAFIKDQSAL

CANKSRSARSAGNASASA [FS-467]
furin cleavage Z-score (7.5 min): 7.95 (active) | furin cleavage Z-score (15 min): 7.93 (active) | furin cleavage Z-score (30 min): 7.08 (active)

CALNSRSARSAGNASASA [FS-1230]
furin cleavage Z-score (7.5 min): 9.33 (active) | furin cleavage Z-score (15 min): 9.86 (active) | furin cleavage Z-score (30 min): 8.45 (active)

CAVLSRASRSAGNASASA [FS-104]
furin cleavage Z-score (7.5 min): 9.22 (active) | furin cleavage Z-score (15 min): 8.83 (active) | furin cleavage Z-score (30 min): 7.05 (active)

CASKVRKSRSAGNASASA [FS-1166]
furin cleavage Z-score (7.5 min): 10.9 (active) | furin cleavage Z-score (15 min): 11.3 (active) | furin cleavage Z-score (30 min): 8.46 (active)

CAMEEHSQHLAGNASASA [HC9]
furin cleavage Z-score (7.5 min): -0.427 (inactive) | furin cleavage Z-score (15 min): 0.433 (inactive) | furin cleavage Z-score (30 min): 0.518 (inactive)

CASVCGPVYCAGNASASA [HC411]
furin cleavage Z-score (7.5 min): -0.739 (inactive) | furin cleavage Z-score (15 min): -0.0378 (inactive) | furin cleavage Z-score (30 min): 0.44 (inactive)

CALSQTKQSGAGNASASA [HC947]
furin cleavage Z-score (7.5 min): -0.592 (inactive) | furin cleavage Z-score (15 min): 0.456 (inactive) | furin cleavage Z-score (30 min): -0.236 (inactive)

CAWGVLAGIAAGNASASA [HC337]
furin cleavage Z-score (7.5 min): -1.66 (inactive) | furin cleavage Z-score (15 min): -1.27 (inactive) | furin cleavage Z-score (30 min): 0.739 (inactive)

CAARPDYNPPAGNASASA [HC1305]
furin cleavage Z-score (7.5 min): -1.38 (inactive) | furin cleavage Z-score (15 min): -0.196 (inactive) | furin cleavage Z-score (30 min): -1.47 (inactive)

CAVVCCSMSWAGNASASA [HC2088]
furin cleavage Z-score (7.5 min): -0.556 (inactive) | furin cleavage Z-score (15 min): 1.09 | furin cleavage Z-score (30 min): 0.406 (inactive)

CARCHARKAVAGNASASA [HC1425]
furin cleavage Z-score (7.5 min): 0.121 (inactive) | furin cleavage Z-score (15 min): 0.298 (inactive) | furin cleavage Z-score (30 min): -0.417 (inactive)

CACTPCSGSWAGNASASA [HC1840]
furin cleavage Z-score (7.5 min): -0.759 (inactive) | furin cleavage Z-score (15 min): -0.736 (inactive) | furin cleavage Z-score (30 min): -0.368 (inactive)

CAYPWPLYGNAGNASASA [HC201]
furin cleavage Z-score (7.5 min): -0.792 (inactive) | furin cleavage Z-score (15 min): 1.01 | furin cleavage Z-score (30 min): -0.667 (inactive)

CASAHRQPRLAGNASASA [FS-144]
furin cleavage Z-score (7.5 min): 0.7 (inactive) | furin cleavage Z-score (15 min): 0.218 (inactive) | furin cleavage Z-score (30 min): 0.636 (inactive)

CASKSRVSRLAGNASASA [FS-1488]
furin cleavage Z-score (7.5 min): 3.43 | furin cleavage Z-score (15 min): 1.78 | furin cleavage Z-score (30 min): 3.65 (active)

CAPALRSARSAGNASASA [FS-66]
furin cleavage Z-score (7.5 min): 0.638 (inactive) | furin cleavage Z-score (15 min): 1.37 | furin cleavage Z-score (30 min): 1.27

CARLWRKSRSAGNASASA [FS-189]
furin cleavage Z-score (7.5 min): 9.72 (active) | furin cleavage Z-score (15 min): 8.99 (active) | furin cleavage Z-score (30 min): 8.13 (active)

CASVASSSASAGNASASA [HC1259]
furin cleavage Z-score (7.5 min): -0.54 (inactive) | furin cleavage Z-score (15 min): 0.0424 (inactive) | furin cleavage Z-score (30 min): -0.501 (inactive)

CASKSRSARSAGNASASA [FS-500]
furin cleavage Z-score (7.5 min): 10.3 (active) | furin cleavage Z-score (15 min): 8.51 (active) | furin cleavage Z-score (30 min): 6.45 (active)

CAYGSRHIRLAGNASASA [FS-1107]
furin cleavage Z-score (7.5 min): 0.267 (inactive) | furin cleavage Z-score (15 min): 1.21 | furin cleavage Z-score (30 min): 2.07

CALNARYSRSAGNASASA [FS-52]
furin cleavage Z-score (7.5 min): 8.29 (active) | furin cleavage Z-score (15 min): 10.6 (active) | furin cleavage Z-score (30 min): 9.13 (active)

CAMEECSEHLAGNASASA [HC1732]
furin cleavage Z-score (7.5 min): 0.304 (inactive) | furin cleavage Z-score (15 min): -1.16 (inactive) | furin cleavage Z-score (30 min): 0.588 (inactive)

CAAVPCHRPSAGNASASA [HC2303]
furin cleavage Z-score (7.5 min): 0.31 (inactive) | furin cleavage Z-score (15 min): -0.11 (inactive) | furin cleavage Z-score (30 min): 0.292 (inactive)

CALGKVIDTLAGNASASA [HC220]
furin cleavage Z-score (7.5 min): -0.0125 (inactive) | furin cleavage Z-score (15 min): 0.316 (inactive) | furin cleavage Z-score (30 min): -0.584 (inactive)

CATTKCSGSWAGNASASA [HC1874]
furin cleavage Z-score (7.5 min): -0.691 (inactive) | furin cleavage Z-score (15 min): -0.337 (inactive) | furin cleavage Z-score (30 min): -0.205 (inactive)

CANKSRSSRSAGNASASA [FS-180]
furin cleavage Z-score (7.5 min): 8.13 (active) | furin cleavage Z-score (15 min): 8.25 (active) | furin cleavage Z-score (30 min): 6.67 (active)

CATLSRSSRSAGNASASA [FS-1292]
furin cleavage Z-score (7.5 min): 6.97 (active) | furin cleavage Z-score (15 min): 8.07 (active) | furin cleavage Z-score (30 min): 7.37 (active)

CASKSRSSRSAGNASASA [FS-501]
furin cleavage Z-score (7.5 min): 8.19 (active) | furin cleavage Z-score (15 min): 9.38 (active) | furin cleavage Z-score (30 min): 7.93 (active)

CANKSRESRPAGNASASA [FS-1469]
furin cleavage Z-score (7.5 min): -0.557 (inactive) | furin cleavage Z-score (15 min): -0.538 (inactive) | furin cleavage Z-score (30 min): -0.178 (inactive)

CASGSRSSRSAGNASASA [FS-1409]
furin cleavage Z-score (7.5 min): 0.457 (inactive) | furin cleavage Z-score (15 min): 1.76 | furin cleavage Z-score (30 min): 2.85

CAPRTCRNMWAGNASASA [HC1185]
furin cleavage Z-score (7.5 min): -0.106 (inactive) | furin cleavage Z-score (15 min): 1.74 | furin cleavage Z-score (30 min): 0.874 (inactive)

CAMEEDSQHLAGNASASA [HC12]
furin cleavage Z-score (7.5 min): 1.39 | furin cleavage Z-score (15 min): -0.675 (inactive) | furin cleavage Z-score (30 min): -1.53 (inactive)

CADLLVGSATAGNASASA [HC292]
furin cleavage Z-score (7.5 min): -0.794 (inactive) | furin cleavage Z-score (15 min): -0.376 (inactive) | furin cleavage Z-score (30 min): -2.04 (inactive)

CAEVPCHRISAGNASASA [HC2384]
furin cleavage Z-score (7.5 min): -0.484 (inactive) | furin cleavage Z-score (15 min): 0.399 (inactive) | furin cleavage Z-score (30 min): 0.761 (inactive)

CARDQRSVLAAGNASASA [FS-2206]
furin cleavage Z-score (7.5 min): -0.0379 (inactive) | furin cleavage Z-score (15 min): -0.365 (inactive) | furin cleavage Z-score (30 min): 2.37

CAKHQRAKRAAGNASASA [FS-1130]
furin cleavage Z-score (7.5 min): 5.65 (active) | furin cleavage Z-score (15 min): 4.42 (active) | furin cleavage Z-score (30 min): 4.22 (active)

CASLGRAKRAAGNASASA [FS-1569]
furin cleavage Z-score (7.5 min): 5.19 (active) | furin cleavage Z-score (15 min): 5.19 (active) | furin cleavage Z-score (30 min): 3.67 (active)

CASWGRVWRAAGNASASA [FS-1420]
furin cleavage Z-score (7.5 min): 0.424 (inactive) | furin cleavage Z-score (15 min): -1.01 (inactive) | furin cleavage Z-score (30 min): 0.706 (inactive)

CASLLSPRPIAGNASASA [HC736]
furin cleavage Z-score (7.5 min): 0.821 (inactive) | furin cleavage Z-score (15 min): -0.642 (inactive) | furin cleavage Z-score (30 min): -0.193 (inactive)

CAAVRTKLKLAGNASASA [HC1635]
furin cleavage Z-score (7.5 min): -0.516 (inactive) | furin cleavage Z-score (15 min): 0.293 (inactive) | furin cleavage Z-score (30 min): 1.05

CARKKRNVNFAGNASASA [FS-3158]
furin cleavage Z-score (7.5 min): 10.3 (active) | furin cleavage Z-score (15 min): 10.5 (active) | furin cleavage Z-score (30 min): 8.52 (active)

CARKKRIFNLAGNASASA [FS-2693]
furin cleavage Z-score (7.5 min): 0.592 (inactive) | furin cleavage Z-score (15 min): 0.839 (inactive) | furin cleavage Z-score (30 min): 0.689 (inactive)

CARRKRKNKTAGNASASA [FS-1968]
furin cleavage Z-score (7.5 min): 0.116 (inactive) | furin cleavage Z-score (15 min): -2.04 (inactive) | furin cleavage Z-score (30 min): -0.0117 (inactive)

CARRKKQVGTAGNASASA [FS-2450]
furin cleavage Z-score (7.5 min): -0.127 (inactive) | furin cleavage Z-score (15 min): 1.03 | furin cleavage Z-score (30 min): 0.188 (inactive)

CARRKRNVNTAGNASASA [FS-2068]
furin cleavage Z-score (7.5 min): 9.71 (active) | furin cleavage Z-score (15 min): 10.9 (active) | furin cleavage Z-score (30 min): 8.02 (active)
